The source made the active and inactive calls. How the source made its calls: active means hit-call score of the fitted dose curve at least 0.9, where 1 is the maximum; inactive means score below 0.9.
Assays:
[1] = read-out: Matrix Metallopeptidase 1 (MMP1), MMP1 (gene 4312); test: BSK_BE3C_MMP1: BioMAP Diversity Plus: BE3C Assay for Matrix Metallopeptidase 1 (MMP1) Biomarker Activity (AID 2283024); settings: primary human bronchial epithelial cells; actives raise or lower the signal
Method in brief: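 Human primary bronchial epithelial cells (BE3C system) dosed for 24 h; MMP-1 quantified by ELISA. Bidirectional fit against DMSO; cytotoxicity tracked in parallel cultures by SRB total-protein staining.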

[2] = BSK_3C_Vis: BioMAP Diversity Plus: 3C Assay for Morphology Visualization (AID 2283025); settings: primary human endothelial cells (HUVEC);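 further: fitted both ways so gain or loss versus DMSO counts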;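 on AC50: light microscopy image of cell morphology used as background control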
Method in brief: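 Human umbilical vein endothelial cell morphology was inspected by light microscopy 24 h after chemical dosing; scored bidirectionally relative to DMSO.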

[3] = read-out: Pselectin, SELP (gene 6403); test: BSK_4H_Pselectin: BioMAP Diversity Plus: 4H Assay for Pselectin Biomarker Activity (AID 2283026); settings: primary human endothelial cells (HUVEC); actives raise or lower the signal
Method in brief: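 Primary human umbilical vein endothelial cells were treated 24 h, and cell-surface P-selectin was then quantified by ELISA. Bidirectional fit versus DMSO; cytotoxicity checked in parallel cultures by SRB total-protein staining.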

[4] = BSK_4H_SRB: Viability Assessment in the BioMAP Diversity Plus: 4H Assay (AID 2283027); settings: primary human endothelial cells (HUVEC);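 on AC50: curves fitted both ways versus DMSO so AC50 may be loss or gain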
Method in brief: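 Human umbilical vein endothelial cells were dosed with chemical and, after 24 h, fixed with 10% TCA, stained with 0.1% sulforhodamine B, and read at 560 nm to give total protein as a cytotoxicity measure. Bidirectional fitting relative to DMSO control.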

[5] = BSK_BE3C_SRB: Viability Assessment in the BioMAP Diversity Plus: BE3C Assay (AID 2283028); settings: primary human bronchial epithelial cells;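 on AC50: fitted both ways so AC50 may mark signal gain or loss versus DMSO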
Method in brief: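 Human primary bronchial epithelial cells were exposed to test chemicals for 24 h. Total protein in parallel cultures was then measured by staining with 0.1% sulforhodamine B after 10% TCA fixation, with absorbance read at 560 nm. Activity was fitted bidirectionally against DMSO.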

[6] = read-out: Thrombomodulin, THBD (gene 7056); test: BSK_3C_Thrombomodulin: BioMAP Diversity Plus: 3C Assay for Thrombomodulin Biomarker Activity (AID 2283029); settings: primary human endothelial cells (HUVEC); actives raise or lower the signal
Method in brief: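 Human umbilical vein endothelial cells were exposed to chemicals for 24 h; cell-surface thrombomodulin quantified by ELISA, with bidirectional fitting against DMSO baseline.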

[7] = read-out: Urokinase-type plasminogen activator receptor (uPAR), PLAUR (gene 5329); test: BSK_4H_uPAR: BioMAP Diversity Plus: 4H Assay for Urokinase-type plasminogen activator receptor (uPAR) Biomarker Activity (AID 2283030); settings: primary human endothelial cells (HUVEC); actives raise or lower the signal
Method in brief: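 Primary human umbilical vein endothelial cells were exposed to chemical for 24 h before cell-surface uPAR was quantified by ELISA. Activity was fitted bidirectionally against the DMSO negative control baseline.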

[8] = read-out: Vascular endothelial growth factor receptor 2 (Homo sapiens) (UniProt P35968); test: BSK_4H_VEGFRII: BioMAP Diversity Plus: 4H Assay for Vascular endothelial growth factor receptor 2 (VEGFR2) Biomarker Activity (AID 2283031); settings: primary human endothelial cells (HUVEC); actives raise or lower the signal;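 on AC50: cell-surface VEGFR2 protein level quantified by ELISA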
Method in brief: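 Primary human umbilical vein endothelial cells in the BioMAP 4H system were dosed with test chemical, and 24 h later VEGFRII was measured by ELISA. Activity was fitted bidirectionally against DMSO as negative control and baseline.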

[9] = read-out: Vascular cell adhesion molecule 1 (VCAM1), VCAM1 (gene 7412); test: BSK_4H_VCAM1: BioMAP Diversity Plus: 4H Assay for Vascular cell adhesion molecule 1 (VCAM1) Biomarker Activity (AID 2283033); settings: primary human endothelial cells (HUVEC); actives raise or lower the signal
Method in brief: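 Primary human umbilical vein endothelial cells, 4H stimulation system, treated for 24 h; cell-surface VCAM-1 quantified by ELISA. Bidirectional fitting against DMSO; cytotoxicity tracked by SRB total-protein staining in parallel cultures.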

[10] = read-out: Interferon-gamma inducible Protein 10 (IP10), CXCL10 (gene 3627); test: BSK_BE3C_IP10: BioMAP Diversity Plus: BE3C Assay for Interferon-gamma inducible Protein 10 (IP10) Biomarker Activity (AID 2283034); settings: primary human bronchial epithelial cells; actives raise or lower the signal
Method in brief: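 Primary human bronchial epithelial cells, with IP-10 measured by ELISA 24 hours after chemical dosing. Bidirectional fit against DMSO; cytotoxicity checked by SRB total protein staining in parallel cultures.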

[11] = read-out: Monokine induced gamma interferon (MIG), CXCL9 (gene 4283); test: BSK_BE3C_MIG: BioMAP Diversity Plus: BE3C Assay for Monokine induced gamma interferon (MIG) Biomarker Activity (AID 2283035); settings: primary human bronchial epithelial cells; actives raise or lower the signal
Method in brief: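 ELISA read-out of MIG in human lung bronchial epithelial primary cultures, 24 h post-dosing. Bidirectional curve fit vs DMSO baseline.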

[12] = read-out: Transforming growth factor beta 1 (TGFb1), TGFB1 (gene 7040); test: BSK_BE3C_TGFb1: BioMAP Diversity Plus: BE3C Assay for Transforming growth factor beta 1 (TGFb1) Biomarker Activity (AID 2283036); settings: primary human bronchial epithelial cells; actives raise or lower the signal
Method in brief: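 Primary human bronchial epithelial cells dosed with chemical; TGF-b1 measured by ELISA 24 h after dosing. Bidirectional curve fitting against DMSO negative control; SRB total-protein staining in parallel cultures gauged cytotoxicity.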

[13] = read-out: Plasminogen activator inhibitor-1 (PAI1), SERPINE1 (gene 5054); test: BSK_BE3C_PAI1: BioMAP Diversity Plus: BE3C Assay for Plasminogen activator inhibitor-1 (PAI1) Biomarker Activity (AID 2283037); settings: primary human bronchial epithelial cells; actives raise or lower the signal
Method in brief: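 Primary human bronchial epithelial cells (BE3C system) exposed 24 h; PAI-1 quantified by ELISA. Parallel sulforhodamine B staining of total protein flags cytotoxicity. Bidirectional fit versus DMSO.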

[14] = read-out: urokinase plasminogen activator (uPA), PLAU (gene 5328); test: BSK_BE3C_uPA: BioMAP Diversity Plus: BE3C Assay for urokinase plasminogen activator (uPA) Biomarker Activity (AID 2283038); settings: primary human bronchial epithelial cells; actives raise or lower the signal
Method in brief: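 Human primary bronchial epithelial cells were exposed to chemical for 24 h, then uPA levels were measured by ELISA. Responses were fitted bidirectionally against DMSO as negative control and baseline. Parallel SRB staining of total protein gauged overt cytotoxicity.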

[15] = read-out: Urokinase-type plasminogen activator receptor (uPAR), PLAUR (gene 5329); test: BSK_BE3C_uPAR: BioMAP Diversity Plus: BE3C Assay for Urokinase-type plasminogen activator receptor (uPAR) Biomarker Activity (AID 2283039); settings: primary human bronchial epithelial cells; actives raise or lower the signal
Method in brief: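 Primary human bronchial epithelial cells dosed for 24 h; uPAR quantified by ELISA with bidirectional fitting against DMSO. Overt cytotoxicity assessed in parallel cultures by SRB total-protein staining (0.1% SRB, 560 nm).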

[16] = read-out: Interleukin-6 (IL6), IL6 (gene 3569); test: BSK_CASM3C_IL6: BioMAP Diversity Plus: CASM3C Assay for Interleukin-6 (IL6) Biomarker Activity for (AID 2283040); settings: primary human coronary artery smooth muscle cells; actives raise or lower the signal
[17] = read-out: Tissue plasminogen activator (tPA), PLAT (gene 5327); test: BSK_BE3C_tPA: BioMAP Diversity Plus: BE3C Assay for Tissue plasminogen activator (tPA) Biomarker Activity (AID 2283041); settings: primary human bronchial epithelial cells; actives raise or lower the signal
Method in brief: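 Primary human bronchial epithelial cells in the BE3C system, exposed to compound for 24 h. tPA was quantified by ELISA; DMSO served as baseline, with gain or loss of signal fitted. Cytotoxicity checked in parallel cultures by SRB total-protein staining.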

[18] = read-out: Interleukin-8 (IL8), CXCL8 (gene 3576); test: BSK_CASM3C_IL8: BioMAP Diversity Plus: CASM3C Assay for Interleukin-8 (IL8) Biomarker Activity (AID 2283042); settings: primary human coronary artery smooth muscle cells; actives raise or lower the signal;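 further: IL-8 protein level quantified by ELISA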
[19] = read-out: Human Leukocyte Antigen - DR isotype (HLADR), HLA-DRA (gene 3122); test: BSK_CASM3C_HLADR: BioMAP Diversity Plus: CASM3C Assay for Human Leukocyte Antigen - DR isotype (HLADR) Biomarker Activity (AID 2283043); settings: primary human coronary artery smooth muscle cells; actives raise or lower the signal;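 further: cell-surface HLA-DR protein level quantified by ELISA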
[20] = read-out: Human Leukocyte Antigen - DR isotype (HLADR), HLA-DRA (gene 3122); test: BSK_BE3C_HLADR: BioMAP Diversity Plus: BE3C Assay for Human Leukocyte Antigen - DR isotype (HLADR) Biomarker Activity (AID 2283032); settings: primary human bronchial epithelial cells; actives raise or lower the signal
Method in brief: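 Human primary bronchial epithelial cells (BE3C system) exposed to compound for 24 hours; cell-surface HLA-DR measured by ELISA, fitted bidirectionally relative to DMSO. Total protein by SRB in parallel cultures tracked cytotoxicity.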

Measured: AC50

COc1ccccc1N
not listed: [20]
inactive: all other assays above

CCCCN(CCCC)C(=S)[S-].CCCCN(CCCC)C(=S)[S-].[Ni+2]
not listed: [8]
inactive: all other assays above

NC(=O)CCl
active: [19] 20 µM
not listed: [12] | [20]
inactive: all other assays above

Cc1cc(C(C)(C)c2ccc(O)c(C)c2)ccc1O
active: [2] 18.7 µM | [4] 14.3 µM | [7] 15.3 µM | [20] 10 µM | [9] 16.8 µM | [10] 10 µM | [12] 10 µM | [13] 10 µM | [15] 3.66 µM | [16] 10 µM | [17] 15.2 µM | [19] 17.4 µM
inactive: [1] | [5] | [6] | [8] | [11] | [14] | [18]

Cc1ccc2nc3sc(=O)sc3nc2c1
active: [2] 9.8 µM | [4] 6.96 µM | [7] 6.39 µM | [8] 9.18 µM | [20] 5 µM | [9] 7.39 µM
not listed: [3]
inactive: all other assays above

C[C@]12CC[C@@H](O)C[C@@H]1CC[C@@H]1[C@@H]2CC[C@]2(C)C(=O)CC[C@@H]12
not listed: [3]
inactive: all other assays above

CC(C)O.CC(C)O.OCCN(CCO)CCO.OCCN(CCO)CCO.[Ti]
not listed: [12] | [20]
inactive: all other assays above

CCOP(=S)(OCC)SCS(=O)(=O)C(C)(C)C
not listed: [3]
inactive: all other assays above

N#Cc1cccnc1
inactive: all assays above

N#CCCC(Br)(C#N)CBr (configuration not stated)
inactive: [6]
active: [1] 20 µM | [2] 5.04 µM | [3] 6.62 µM | [4] 6.36 µM | [5] 20 µM | [7] 8.75 µM | [8] 5.39 µM | [20] 27.9 µM | [9] 7.87 µM | [10] 28.1 µM | [11] 36.8 µM | [12] 20 µM | [13] 20 µM | [14] 20 µM | [15] 20 µM | [16] 20 µM | [17] 9.86 µM | [18] 20 µM | [19] 8.75 µM

Cc1cccc(OP(=O)(Oc2cccc(C)c2)Oc2cccc(C)c2)c1
active: [6] 0.14 µM | [13] 2.76 µM | [14] 0.016 µM | [17] 0.677 µM
not listed: [12] | [20]
inactive: all other assays above

OCCN(CCO)CCO
not listed: [12]
inactive: all other assays above
